Data on 34 compounds can be found in PubChem BioAssay AID2810 (NMMLSC, 2010).

Molecules are shown by their SMILES. The campaign covered roughly 1,200 compounds. About 65 (5%) were called active.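 How the source made its calls: active means at either tested dose, response and 90th-percentile vesicle-stain brightness of CD8 cells under set limits and under 9% cells vesicle-bound; inactive means the rest.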 Many of the other results were omitted from the sample, so actives are more common in it than they were.

This assay can be described thus: modulators of CD8 T cell-vesicle binding, confirmation, cherry-picked primary hits, two concentrations (AID 2810).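 On percent response (vesicle binding): ratio of mean FL2 vesicle stain of CD8+ cells to that row's control.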 Particulars: 2C CD8+ T cell-vesicle binding, flow cytometry; for double positive events: CD8+/vesicle+ events. On the technique in general: In flow cytometry, cells or beads pass a laser one at a time.
The mark [1] stands for this setting: at 15.4 µM, stronger effect = lower value.

For `O=C(NCC(=O)N1CCN(C(=O)c2ccccc2)CC1)c1ccccc1`, the double positive events reads like this: (at 7.7 µM) 13.6%; under setting [1], 10.6%. The percent response (vesicle binding) is 148% (inactive) under setting [1] and 158% (response, at 7.7 µM).

On to `CCc1ccc(NC(=S)N(CCCN2CCOCC2)Cc2ccccn2)cc1`, for which the double positive events by setting is: (at 7.7 µM) 22.2%; under setting [1], 40%. Besides, the percent response (vesicle binding) under setting [1] is 339% (inactive) and the percent response (vesicle binding) (response, at 7.7 µM) is 168%.

Turning to `COc1ccc(Cc2nc(-c3ccccn3)no2)cc1`, the double positive events runs as follows: (at 7.7 µM) 34.9%; under setting [1], 19.8%. Further, the percent response (vesicle binding) is 702% (inactive) under setting [1] and 360% (response, at 7.7 µM).

On to `CCCNC(=O)c1nc2ncc(Br)cn2n1`, for which the double positive events came out at 15.3% (at 7.7 µM) and 1% under setting [1]. Besides, the percent response (vesicle binding) is 43% (active) under setting [1] and 231% (response, at 7.7 µM).

As to `COCC(C)NC(=O)CSc1nc2cc(S(=O)(=O)N3CCCCC3)ccc2o1` (stereo unspecified), the double positive events reads like this: (at 7.7 µM) 13.5%; under setting [1], 13.6%. Further, the percent response (vesicle binding) is 131% (inactive) under setting [1] and 364% (response, at 7.7 µM).

With `CCCCNS(=O)(=O)c1ccc(OCC(=O)OC)cc1`, the double positive events runs as follows: (at 7.7 µM) 14.8%; under setting [1], 20%. For the same compound, the percent response (vesicle binding) is, setting by setting: under setting [1], 106% (inactive); (response, at 7.7 µM) 517%.

As to `COc1ccc(NC(=O)COC(=O)c2cc(Cl)ccc2O)cc1S(=O)(=O)N1CCCCC1`, the double positive events reads like this: (at 7.7 µM) 27%; under setting [1], 23.1%. For the same compound, the percent response (vesicle binding) under setting [1] was 366% (inactive) and the percent response (vesicle binding) (response, at 7.7 µM) stood at 227%.

With `Cc1ccc(C(C)n2cc(C(=O)NCCN3CCN(C)CC3)nn2)cc1` (stereo unspecified), the double positive events is, setting by setting: (at 7.7 µM) 11.2%; under setting [1], 1.8%. Further, the percent response (vesicle binding) under setting [1] was 36.8% (active) and the percent response (vesicle binding) (response, at 7.7 µM) was 155%.

Consider `Cc1noc(C)c1COc1ccc(C(=O)NCc2cccs2)cc1`, for which the double positive events worked out at 6.2% (at 7.7 µM) and 22.1% under setting [1]. Besides, the percent response (vesicle binding) runs as follows: under setting [1], 165% (inactive); (response, at 7.7 µM) 120%.

As for `O=C(COC(=O)C1(c2cccc(F)c2)CCCC1)NCc1ccc2c(c1)OCO2`, the double positive events by setting is: (at 7.7 µM) 15.2%; under setting [1], 3.1%. The percent response (vesicle binding) is, setting by setting: under setting [1], 106% (inactive); (response, at 7.7 µM) 82.7%.

For the compound `O=C(c1ccco1)N1CCN(c2ncccn2)CC1`, the double positive events was found to be 27.2% (at 7.7 µM) and 11.7% under setting [1]. Besides, the percent response (vesicle binding) is 199% (inactive) under setting [1] and 331% (response, at 7.7 µM).

Take `NC(=O)NC(=O)COC(=O)CN1C(=O)C2CCCCC2C1=O` (stereo unspecified): the double positive events runs as follows: (at 7.7 µM) 15.9%; under setting [1], 33.3%. Further, the percent response (vesicle binding) was 345% (inactive) under setting [1] and 151% (response, at 7.7 µM).

Turning to `CC(C)(C)C(=O)Nc1ccc2c(c1)OCCOCCOc1cc(NC(=O)C(C)(C)C)ccc1OCCOCCO2`, the double positive events is 22.2% (at 7.7 µM) and 25.5% under setting [1]. In addition, the percent response (vesicle binding) reads like this: under setting [1], 251% (inactive); (response, at 7.7 µM) 910%.

For `Cc1c(NC(=S)NC(=O)CCc2ccccc2)c(=O)n(-c2ccccc2)n1C`, the double positive events came to 21.8% (at 7.7 µM) and 30.2% under setting [1]. The percent response (vesicle binding) is 295% (inactive) under setting [1] and 278% (response, at 7.7 µM).

As for `Nc1nnc(SCCOc2ccc(Br)cc2)s1`, the double positive events runs as follows: (at 7.7 µM) 34.9%; under setting [1], 15.9%. Besides, the percent response (vesicle binding) under setting [1] is 217% (inactive) and the percent response (vesicle binding) (response, at 7.7 µM) is 294%.

In the case of `CCOc1ccc(CCNC(=O)c2cccc(-n3cnnn3)c2)cc1OCC`, the double positive events reads like this: (at 7.7 µM) 7.9%; under setting [1], 4.2%. Moreover, the percent response (vesicle binding) under setting [1] is 39.3% (active) and the percent response (vesicle binding) (response, at 7.7 µM) worked out at 237%.

For the compound `Cc1ccc2nc(-c3cccnc3)c(NC3CCCC3)n2c1`, the double positive events (at 7.7 µM) came to 16.9% and the double positive events under setting [1] came out at 33.3%. Moreover, the percent response (vesicle binding) was 211% (inactive) under setting [1] and 276% (response, at 7.7 µM).

`Cc1c(NS(=O)(=O)CC23CCC(CC2=O)C3(C)C)c(=O)n(-c2ccccc2)n1C` (stereo unspecified) registered a double positive events (at 7.7 µM) of 14.2% and a double positive events under setting [1] of 1.9%. The percent response (vesicle binding) by setting is: under setting [1], 37.7% (active); (response, at 7.7 µM) 260%.

In the case of `S=c1sc2c(N3CCOCC3)ncnc2n1-c1ccccc1`, the double positive events was determined as 9.4% (at 7.7 µM) and 12.2% under setting [1]. Also, the percent response (vesicle binding) runs as follows: under setting [1], 206% (inactive); (response, at 7.7 µM) 355%.

Regarding `C/C(=N\Nc1nc2ccccc2[nH]1)c1cc2ccccc2o1`, the double positive events runs as follows: (at 7.7 µM) 14.4%; under setting [1], 31.4%. Besides, the percent response (vesicle binding) is 271% (inactive) under setting [1] and 266% (response, at 7.7 µM).

Turning to `Cc1ccc(CN2CC(=O)N3[C@H]4c5cc(C)ccc5OC[C@@H]4[C@H](c4ccccc4)[C@]3(C)C2=O)cc1`, the double positive events runs as follows: (at 7.7 µM) 8.3%; under setting [1], 11.2%. Further, the percent response (vesicle binding) by setting is: under setting [1], 109% (inactive); (response, at 7.7 µM) 231%.

Regarding `CCOc1ccc(-c2cn(-c3ccc(OC)cc3)c(SC)n2)cc1`, the double positive events is, setting by setting: (at 7.7 µM) 11.4%; under setting [1], 13.4%. For the same compound, the percent response (vesicle binding) by setting is: under setting [1], 155% (inactive); (response, at 7.7 µM) 303%.

With `Cc1cc(C(=O)NCc2cc(C(=O)O)oc2C)c(C)o1`, the double positive events is, setting by setting: (at 7.7 µM) 29.4%; under setting [1], 14.9%. For the same compound, the percent response (vesicle binding) was 86.2% (inactive) under setting [1] and 224% (response, at 7.7 µM).

For `Cc1ccccc1/C(N)=N/OC(=O)c1cccs1`, the double positive events reads like this: (at 7.7 µM) 12.4%; under setting [1], 17.9%. Besides, the percent response (vesicle binding) is 190% (inactive) under setting [1] and 217% (response, at 7.7 µM).

`COc1ccc(NC(=O)CC2C(=O)N(Cc3ccccc3)C(=S)N2CCN2CCOCC2)cc1` (stereo unspecified): the double positive events was 13% (at 7.7 µM) and 0.6% under setting [1]. For the same compound, the percent response (vesicle binding) is 20% (active) under setting [1] and 196% (response, at 7.7 µM).

In the case of `Cc1ccsc1C(=O)OCC(=O)N1CCN(c2ccccc2)CC1`, the double positive events by setting is: (at 7.7 µM) 17.9%; under setting [1], 27%. Besides, the percent response (vesicle binding) is 263% (inactive) under setting [1] and 143% (response, at 7.7 µM).

Consider `Cc1cccc(Nc2nc(-c3ccccn3)cs2)n1`, for which the double positive events reads like this: (at 7.7 µM) 28.1%; under setting [1], 5.2%. The percent response (vesicle binding) is 46.7% (active) under setting [1] and 538% (response, at 7.7 µM).

For the compound `CCOC(=O)N1CCN(Cc2nc(-c3ccc(C)cc3)no2)CC1`, the double positive events by setting is: (at 7.7 µM) 14.7%; under setting [1], 4.6%. In addition, the percent response (vesicle binding) under setting [1] was 63% (inactive) and the percent response (vesicle binding) (response, at 7.7 µM) was determined as 286%.

For the compound `COc1ccc(Br)cc1CN(C)C(=O)c1ccc2c(c1)NC(=O)C(C)S2` (stereo unspecified), the double positive events was 38.9% (at 7.7 µM) and 17.5% under setting [1]. The percent response (vesicle binding) reads like this: under setting [1], 221% (inactive); (response, at 7.7 µM) 368%.

`O=C1CC(c2nc3ccccc3[nH]2)CN1Cc1ccccc1` (stereo unspecified) yielded a double positive events (at 7.7 µM) of 17.2% and a double positive events under setting [1] of 4.3%. Further, the percent response (vesicle binding) reads like this: under setting [1], 50.8% (active); (response, at 7.7 µM) 341%.

Take `CCOC(=O)CSc1nnc(-c2ccc(Cl)cc2Cl)o1`: the double positive events (at 7.7 µM) was found to be 16.3% and the double positive events under setting [1] turned out to be 10.1%. Also, the percent response (vesicle binding) was 118% (inactive) under setting [1] and 276% (response, at 7.7 µM).

In the case of `O=C(NCC1CCCCC1)c1ccc(Cl)c(S(=O)(=O)N2CCOCC2)c1`, the double positive events reads like this: (at 7.7 µM) 9.2%; under setting [1], 22.8%. The percent response (vesicle binding) is 342% (inactive) under setting [1] and 135% (response, at 7.7 µM).

For the compound `CCOC(=O)c1c(C=O)c2ccccc2n1CC`, the double positive events reads like this: (at 7.7 µM) 17.9%; under setting [1], 3%. The percent response (vesicle binding) under setting [1] was 28.6% (active) and the percent response (vesicle binding) (response, at 7.7 µM) amounted to 287%.

With `COc1ccccc1-c1nnc(NC(=O)c2ccc(S(=O)(=O)N3CCOCC3)cc2)o1`, the double positive events was 7% (at 7.7 µM) and 8.1% under setting [1]. Also, the percent response (vesicle binding) is 284% (inactive) under setting [1] and 264% (response, at 7.7 µM).
